# High-throughput results (PubChem BioAssay)
# Rv3671c inh: Rv3671c (M. tuberculosis) protease inhibition; AID 2606; P9WHR9; 320,000 compounds, 0.048% hits; inhibition, % at 5.96 µM; in the data active means inhibition above about 38%;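 further: extracellular domain of Rv3671c used as enzyme; 0% = enzyme with DMSO and 100% = no enzyme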
# Target sequence (P9WHR9 whole entry, looked up, the tested form may be a part): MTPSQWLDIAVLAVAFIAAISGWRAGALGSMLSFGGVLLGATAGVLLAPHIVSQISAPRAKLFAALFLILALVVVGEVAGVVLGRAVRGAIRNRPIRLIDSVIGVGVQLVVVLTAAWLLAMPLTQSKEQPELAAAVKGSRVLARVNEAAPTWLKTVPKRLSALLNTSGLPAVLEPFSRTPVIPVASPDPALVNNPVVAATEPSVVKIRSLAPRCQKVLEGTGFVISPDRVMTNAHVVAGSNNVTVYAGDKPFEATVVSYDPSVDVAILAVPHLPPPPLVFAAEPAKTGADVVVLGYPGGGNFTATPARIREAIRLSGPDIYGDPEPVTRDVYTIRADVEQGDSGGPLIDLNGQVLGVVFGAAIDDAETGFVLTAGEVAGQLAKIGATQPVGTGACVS
# FadD28 FP inh: blocks FadD28 binding to the bisubstrate probe; fluorescence polarization; inhibition, % at 12.5 µM; 360,000 compounds, 0.22% hits; AID 588549; in the data active means inhibition above about 8.5%, passing the limit was not always enough
# FBA Mtb inh: inhibitors of M. tuberculosis fructose-bisphosphate aldolase; inhibition, % at 1 µM; 360,000 compounds, 2.3% hits; P9WQA3; purified M. tuberculosis FBA, fluorescence read-out; AID 588726;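 further: 0% = vehicle and 100% = reference inhibitor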
# Mtb bLac sens: beta-lactam sensitization of Mtb H37Rv; 330,000 compounds, 0.27% hits; M. tuberculosis H37Rv growth with meropenem, percent inhibition; AID 434955; inhibition, % at 25 µM; call rule not given here;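 further: growth measured after seven days incubation then overnight dye step; 0% = bacteria only wells and 100% = bacteria with antibiotic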
# UGM FP inh: inhibitors of M. tuberculosis UDP-galactopyranose mutase. 320,000 compounds, 0.06% hits. inhibition, % at 10 µM. purified UGM, fluorescence polarization probe displacement. P9WIQ1; in the data active means inhibition above about 10%, passing the limit was not always enough
# GDH-TPI counter-1: inhibits GDH-TPI coupling enzymes, artifact for Mtb FBA screen; 360,000 compounds, 1.2% hits; AID 588335; inhibition, % at 4.8 µM; GDH-TPI coupled enzyme counterscreen, NADH absorbance; in the data active means inhibition above about 30%;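 further: 0% = DMSO wells and 100% = wells lacking the enzyme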
# Mtb FBA inh conf: Mtb FBA inhibition, confirmed; shares compounds with FBA Mtb inh; inhibition, % at 1 µM; 5,600 compounds, 78% hits; purified M. tuberculosis FBA, fluorescence read-out;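 further: 0% = vehicle wells and 100% = reference inhibitor wells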
# GDH-TPI counter-2: counter-screen for M. tuberculosis FBA inhibitors: GDH-TPI coupled enzyme inhibition. shares compounds with FBA Mtb inh. GDH-TPI coupled enzyme counterscreen, fluorescence. inhibition, % at 1 µM. 5,600 compounds, 81% hits; in the data active means inhibition above about 10%
# GDH-TPI dose: counter-screen for M. tuberculosis FBA inhibitors: GDH-TPI dose response; shares compounds with FBA Mtb inh; GDH-TPI coupled enzyme assay, fluorescence, artifact counterscreen; IC50, µM; 170 compounds, 79% hits; AID 652145; call rule not given here
# Starred values were filed as active, the others as inactive; ? = inconclusive; nt = no result given; + = active, no number. In the library only some 3.7% were active in any assay of this set; here they are far more common. Unless noted, no stated cut-off is given here; in the data, active means inhibition above about 27%; inactive means the rest.
SMILES,Rv3671c inh,FadD28 FP inh,FBA Mtb inh,Mtb bLac sens,UGM FP inh,GDH-TPI counter-1,Mtb FBA inh conf,GDH-TPI counter-2,others
COc1ccc(-c2cc(C(=O)N3CCCC(C(F)(F)F)C3)c3ccccc3n2)cc1 (stereo unspecified),3.9,-4.7,95.9*,4.8,0.2,18.9,-0.6,-4.3,
O=C1c2ccccc2CCC12OC2c1ccncc1 (stereo unspecified),nt,-2.0,4.0,nt,nt,4.4,nt,nt,
COc1ccc(-c2[nH]ncc2C2N=C(N)Nc3nc4ccccc4n32)cc1 (stereo unspecified),-2.0,-3.1,33.9*,-11.4,0.1,-0.6,70.0*,51.9*,
COCc1cc(C)nc(OCC(=O)N/N=C/c2ccccc2O)c1C#N,-2.2,-4.5,2.5,5.7,1.4,18.0,nt,nt,
CN(CC(=O)Nc1ccc(F)cc1)C(=O)C1CCCC1,-1.4,1.5,16.6,1.9,1.7,8.0,nt,nt,
O=C(N/C(=C\c1cccc([N+](=O)[O-])c1)C(=O)N1CCOCC1)c1ccco1,-1.2,nt,64.9*,-3.8,-4.1,20.1,176.1*,142.2*,
COc1ccc(NC(=O)C2Cc3c(-c4ccc(Cl)cc4)ccnc3O2)cn1 (stereo unspecified),nt,-4.8,-4.5,nt,nt,-2.6,nt,nt,
CCc1cc(=O)oc2cc(C)cc(OCC(=O)N3CCC(C(=O)O)CC3)c12,-3.0,-0.6,76.0*,0.2,2.3,14.7,120.9*,108.9*,
O=C1C=CC(=O)N1c1ccc(-c2nc3ccccc3o2)cc1,nt,-3.7,65.2*,nt,nt,20.0,-2.9,-5.2,
CCN(CC)CCNC(=O)c1cc2c(-c3cccc(OC)c3)nn(C)c2s1,-12.4,-9.9,60.4*,-1.2,2.6,22.8,173.0*,128.6*,
CNc1ncnc2c1ncn2[C@H]1CN(C2CCCC2)C[C@@H](CO)O1,nt,-1.2,0.7,nt,nt,5.3,nt,nt,
CCOc1ccc(C(=O)NCc2ccccn2)cc1,10.3,-2.7,0.5,-8.0,-1.9,2.6,nt,nt,
Cn1cc(-c2csc(C(O)c3ccccc3)n2)cn1 (stereo unspecified),nt,-0.9,-1.7,nt,nt,8.8,nt,nt,
Cc1cccc(C)c1OCc1cc(C(=O)N2CCNC(=O)C2)no1,6.1,1.7,4.7,-4.8,2.8,-12.2,nt,nt,
OC1CNc2c(ccc3ccccc23)C1 (stereo unspecified),nt,-2.2,101.2*,nt,nt,6.9,175.1*,153.6*,
Cc1[nH]nc2c1C(c1cccc(O)c1)C1=C(CC(C)(C)CC1=O)N2 (stereo unspecified),-4.2,-1.9,32.6*,-13.7,1.3,9.4,17.3,13.8*,
O=C(CN1C(=O)NC(c2ccccc2)(c2ccccc2)C1=O)NC1CCCCC1,-0.9,-2.7,-2.8,-3.5,nt,-3.2,nt,nt,
COc1ccc(NC(=O)C2(C)Cc3c(-c4ccc5c(c4)OCO5)ccnc3O2)cc1 (stereo unspecified),nt,-1.2,36.5*,nt,nt,6.2,+,+,
COc1ccc2oc(C(=O)OCC(=O)NC3CCCCC3)c(C)c2c1,-3.1,0.7,39.0*,-10.1,0.5,10.2,89.8*,78.3*,
COc1cc(OC)cc(C(=O)N2CCCC(c3nc(-c4ccc(C)o4)no3)C2)c1 (stereo unspecified),-5.3,-1.8,31.2*,-6.3,-1.5,0.8,1.9,-6.1,
CC(=O)c1ccc(NC(=O)CSc2nnc3ccc(-c4ccccn4)nn23)cc1,-7.3,-2.0,1.0,-10.9,1.5,6.2,nt,nt,
C=CCn1c(=O)/c(=C\c2ccsc2)s/c1=C(/C#N)C(=O)NCCN1CCOCC1,2.5,1.0,0.6,1.7,?,7.5,nt,nt,
CC(=O)OC1CCC2(C)C3CCC4(C)C(C(C)=O)CCC4C3CC3OC32C1 (stereo unspecified),nt,-4.7,-0.7,nt,nt,0.0,nt,nt,
O=C(CN1C(=O)NC2(CCCc3ccccc32)C1=O)c1ccccc1F (stereo unspecified),-6.8,-0.6,0.6,0.2,5.0,0.4,nt,nt,
CCN(CC)CCCNc1nc(N)c([N+](=O)[O-])c(NCCO)n1,-2.0,-1.9,0.0,-2.7,-2.7,21.5,nt,nt,
SMILES,Rv3671c inh,FadD28 FP inh,FBA Mtb inh,Mtb bLac sens,UGM FP inh,GDH-TPI counter-1,Mtb FBA inh conf,GDH-TPI counter-2,others
CCOCCOC(=O)c1ccc(NC(=O)c2cc3ccccc3o2)cc1,nt,-4.7,-4.5,nt,nt,-4.5,nt,nt,
O=[N+]([O-])c1cccc(C=NN=C2c3ccccc3-c3ccccc32)c1,nt,-1.8,30.0*,nt,nt,9.5,143.9*,108.6*,
Cc1ccc(C(=O)N2CCN(C/C=C/c3ccccc3)CC2)cc1S(=O)(=O)N1CCOCC1,nt,0.3,-0.6,nt,nt,-5.4,nt,nt,
CC(C)n1c(=O)c2ccccc2n1Cc1cn(C2CCCC2)nn1,nt,-3.8,101.0*,nt,nt,nt,89.6*,60.3*,
O=C(OCCc1ccccn1)c1cccc([N+](=O)[O-])c1,nt,0.4,3.5,nt,nt,3.5,nt,nt,
CNC(=O)C1(C)Cc2c(-c3ccc4c(c3)OCO4)ccnc2O1 (stereo unspecified),nt,-0.6,49.1*,nt,nt,2.2,+,+,
N=c1c(C(=O)NCCN2CCOCC2)cc2c(=O)n3ccccc3nc2n1CCCN1CCOCC1,6.5,-1.2,88.4*,5.9,2.9,10.7,155.7*,117.2*,
CC[C@H]1C(c2ccc(F)cc2)=NN(c2ccccc2)[C@@H]1CO,nt,-0.4,30.4*,nt,nt,13.6,64.9*,62.9*,
COCCCn1cnc2oc3nc4ccccc4nc3c2c1=O,9.9,-2.4,100.1*,-15.4,2.0,8.7,85.7*,64.5*,
Cc1c(C)c2ccc(OCC(=O)N(C)C3CCS(=O)(=O)C3)c(C)c2oc1=O (stereo unspecified),-3.5,0.6,89.0*,-0.7,0.0,8.3,71.1*,64.5*,
COc1ccc(-c2cc3nc(-c4ccccc4)cc(N4CCC(O)CC4)n3n2)cc1,-17.0,-2.8,79.7*,3.4,3.7,11.8,39.0*,27.0*,
Cc1cc(C)c2oc(-c3cccc(N)c3)nc2c1,0.4,-0.8,51.8*,9.7,0.3,9.6,18.8,7.2,GDH-TPI dose=0.879*
CC12CCC(C)(O1)C1C(=O)N(c3nccs3)C(=O)C12 (stereo unspecified),nt,-2.7,0.2,nt,nt,8.6,nt,nt,
Cc1csc(NC(=O)c2cc3c(s2)-c2ccccc2OC3)n1,-15.0,-5.5,39.3*,1.5,0.4,18.8,123.3*,102.0*,
COc1cccc(C(C)(O)c2nc(-c3ccc(F)cc3OC)cs2)c1 (stereo unspecified),nt,-0.2,-0.5,nt,nt,13.3,nt,nt,
O=C(COC(=O)Cc1ccc(Br)cc1)NC1CCCC1,8.3,0.8,3.5,-0.7,-0.4,10.3,nt,nt,
CCOc1ccc2oc(C(=O)OCC(=O)NC3CCCC3)c(C)c2c1,-10.4,0.0,31.2*,-7.7,2.0,1.6,14.2,9.1,GDH-TPI dose=6.68*
